Data taken from PubChem BioAssay AID1030 (National Center for Advancing Translational Sciences (NCATS), 2008).
About 16,000 (7.3%) of roughly 220,000 compounds were called active. Inconclusive results (about 25%) are left out. Calls come from the whole dose curve; as a rule, active = well fitted inhibition curve with a large enough effect (not every such curve was filed as active); inconclusive = small, poorly fitted or top-dose-only effect, or another doubt; inactive = no such curve, though single readings can be large or run the other way. Only a selection was taken, and actives are over-represented in it overall.

Each compound was assayed against Aldehyde dehydrogenase 1A1 (Homo sapiens) (UniProt P00352) (assay: qHTS Assay for Inhibitors of Aldehyde Dehydrogenase 1 (ALDH1A1)). Conditions: Purified ALDH1A1, NADH fluorescence, propionaldehyde substrate; series mostly up to 75.3 µM; activity, negative = inhibition: at the top concentration.
Chain of Aldehyde dehydrogenase 1A1 (Homo sapiens) (P00352 whole entry, looked up): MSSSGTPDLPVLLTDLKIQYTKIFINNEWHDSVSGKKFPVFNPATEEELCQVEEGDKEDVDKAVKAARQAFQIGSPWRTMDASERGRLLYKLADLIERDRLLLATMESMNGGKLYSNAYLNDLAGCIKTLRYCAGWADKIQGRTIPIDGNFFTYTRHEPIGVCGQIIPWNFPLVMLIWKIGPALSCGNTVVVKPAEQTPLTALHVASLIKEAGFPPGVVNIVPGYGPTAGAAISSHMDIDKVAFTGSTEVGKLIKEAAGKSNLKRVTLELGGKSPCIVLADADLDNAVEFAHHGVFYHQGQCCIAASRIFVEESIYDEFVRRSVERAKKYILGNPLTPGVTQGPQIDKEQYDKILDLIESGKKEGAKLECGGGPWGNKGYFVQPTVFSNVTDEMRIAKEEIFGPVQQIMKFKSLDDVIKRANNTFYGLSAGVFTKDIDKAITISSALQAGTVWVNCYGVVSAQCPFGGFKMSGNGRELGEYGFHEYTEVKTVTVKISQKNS
Potency is the fitted concentration of half-maximal effect.
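Throughout, for activity, negative = inhibition: plate controls were no enzyme wells and a reference inhibitor.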

activity, negative = inhibition, inactive:
CCc1ccc(C(=O)OCC(=O)NCC(F)(F)F)cc1 -2.12%
C=CCn1c(COc2ccc(F)cc2)nnc1SCC(=O)Nc1cccc(S(N)(=O)=O)c1 -0.0485%
NC(=O)c1nnsc1-c1ccc(-c2snnc2C(N)=O)cc1 6.42%
CCc1nnc(NS(=O)(=O)c2ccc(N=Cc3c(C)[nH]n(-c4ccc(C)cc4)c3=O)cc2)s1 -7.49%
O=C(c1ccccc1Cl)N(Cc1ccccc1F)N1C(=O)CCCC1=O 7.83%
Cc1cccc(N2C(=O)c3cccnc3C2=O)c1 2.24%
O=C(Nc1cccnc1)c1ccc(Cl)c([N+](=O)[O-])c1 6.15%
CCOC(=O)c1ccc(NC(=O)C2CC(=O)Nc3nc4ccccc4n32)cc1 (stereo not given) 12.3%
CCC(=O)Nc1sc(C(=O)Nc2ccccc2)c(C)c1C(=O)OC 1.12%
CC1(C)CC(=O)C2=C(C1)Nc1cc(C(=O)c3ccccc3)ccc1NC2c1ccccn1 (stereo not given) -11.7%
OCC1(Cc2ccccc2C(F)(F)F)CCN(Cc2cccc3cnccc23)CC1 -3.56%
N/C(=N\S(=O)(=O)c1cc(C(F)(F)F)cc(C(F)(F)F)c1)c1cccs1 -0.599%
CCn1c(SCC(=O)Nc2nccs2)nnc1-c1ccco1 -1.17%
COc1ccc(CN(C)Cc2nc3cc(OC)c(OC)cc3c(=O)[nH]2)c(OC)c1 6.82%
S=C(NCCc1ccccc1)N1CCCCC1 -4.74%
Clc1ccc(-c2ncc3ccccn23)c(Cl)c1 -5.79%
CCOC(=O)C1C/C(=C\C(C)=O)c2cccc(C(F)(F)F)c2O1 (stereo not given) -5.96%
Nc1nc(NC(=O)/C=C/c2ccc(F)cc2)nn1-c1ccccc1 11.2%
Cc1ccc(C(=O)NCC(=O)O)cc1S(=O)(=O)N1CCCCC1 2.98%
Cc1cccc(CSc2nnc(C)c(=O)n2N)c1 14.4%
O=C(CCN1C(=O)C2C3C=CC(C3)C2C1=O)Oc1ccc2ccccc2c1 (stereo not given) -9.74%
CN(c1ccccc1)S(=O)(=O)c1ccc(Cl)c(C(=O)OCC(=O)N2CCOCC2)c1 8.36%
CCOC(=O)N1CCC(NC(=O)C(NS(=O)(=O)c2ccc3c(c2)CCN3C(=O)CC)C(C)C)CC1 (stereo not given) -1.13%
Cc1nnsc1C(=O)N/N=C/c1cccc(C(F)(F)F)c1 4.63%
CC(C)(C)N(CC#CCC(O)(c1ccccc1)C1CCCC1)CCO (stereo not given) 1.5%
COc1ccccc1CC(=O)Nc1ccc([N+](=O)[O-])cc1OC -4.92%
CCOC(=O)c1c(CN(C)C)n(-c2ccccc2)c2cc(Br)c(O)cc12 -4.14%
COc1cccc(C(=O)Nc2cccnc2)c1OC 2.58%
Cc1ccc(-n2nc(C)c(/C=N/NC(=O)c3cccs3)c2Cl)cc1 2.29%
Cc1ccc(NNC(=O)c2c(F)cccc2Cl)cc1Cl -4.66%
CCn1c(SCC(=O)c2ccc(Cl)s2)nnc1-c1cccs1 -17.9%
O=C(O)CC(SCC(=O)Nc1ccc(Br)cc1)C(=O)O (stereo not given) -4.63%
O=C(Cc1ccc(F)cc1)N1CCN=C1SCc1cccc([N+](=O)[O-])c1 -8.83%
CCN(CC)S(=O)(=O)c1ccc(N(C)CCc2ccc(OC)c(OC)c2)nc1 6.98%
COc1ccc(-c2nnc(SCC(=O)c3ccco3)n2-c2ccccc2)cc1 2.43%
CCCCOc1ccc(C(=O)NN2CCN(C)CC2)cc1 -0.966%
O=C(Nc1ccn(Cc2ccccc2)n1)c1cccc(F)c1 5.72%
CCNC(=O)COC(=O)/C=C/c1c(C)nn(Cc2cccc(OC)c2)c1Cl -14.4%
COc1ccc(/C(N)=N/OC(=O)CCCc2ccccc2)cc1 9.4%
O=C(O)c1ccccc1-c1ccccc1C(=O)NCc1cccnc1 -2.71%
CCN(C(=O)c1ccc(Br)cc1)c1ccccc1 -4.18%
CCc1ccccc1NC(=O)CSc1nnc(-c2ccncc2)o1 -0.724%
Cc1onc(-c2c(Cl)cccc2Cl)c1C(=O)NNC(=O)c1c(-c2c(Cl)cccc2Cl)noc1C 9.07%
CCc1nnc(NC(=O)CSc2nc(SC)ns2)s1 3.53%
CN(C)/C=C(/C(=O)c1ccccc1Cl)S(C)(=O)=O 10.3%
Cc1cccc(N2CCN(C(c3ccccc3)c3nnnn3CC3CCCO3)CC2)c1C (stereo not given) 4%
CC(C)N(C(=O)c1ccc(-c2ccccc2F)cc1)C(C)C -6.51%
O=c1[nH]c2cccnc2n(CCNc2ncc(C(F)(F)F)cc2Cl)c1=O -4.57%
O=C(CSc1nc(C2CC2)nc2ccccc12)Nc1ccc2c(c1)OCCO2 3.13%
O=C(NC(=S)Nc1cc(C(F)(F)F)ccc1N1CCOCC1)c1ccc(-c2cccc(Cl)c2)o1 -8.4%
O=C(CSc1ccccc1F)NC1CCS(=O)(=O)C1 (stereo not given) 3.62%
Cc1nc(C)c(-c2csc(NCCc3ccccc3)n2)s1 -6.61%
O=C(NCC1CCCO1)C1CCN(C2CCN(C(=O)C3CCCCC3)CC2)CC1 (stereo not given) 5.35%
O=C1CCC[C@@H]2CC(N3CCCCC3)C[C@@H]3CCN1[C@H]23 (stereo not given in full) 3.52% [at 120 µM]
O=C(CN1C(=O)CC(c2ccccc2)S(=O)(=O)c2ccccc21)NC1CCCC1 (stereo not given) -7.83%
Cc1cc(C)c2nc(SCC(=O)N(C)C3CCS(=O)(=O)C3)cc(C)c2c1 (stereo not given) -4.71%
CCOc1ccc(Cn2nnc(C(=O)NCc3ccccc3)c2N)cc1 -9.7%
CN(C)c1nc(N)nc(Cn2nnc(-c3ccc(C(F)(F)F)cc3)n2)n1 6.45%
CC(Sc1nnc2c(n1)C1CCC2(C)C1(C)C)C(=O)Nc1ccccc1 (stereo not given) -8.04%
COc1cc(OC)cc(-c2nnc(N(C)C(=O)c3ccncc3)s2)c1 -14%
COc1ccc(N2CCN(c3ccc([N+](=O)[O-])nc3)CC2)cc1 6.14%
COC(=O)[C@@H]1CC[C@H](C)[C@@H](c2ccc(C)cc2)N1C(=O)c1ccc(/C=N/O[C@H](C)c2cn([C@@H]3COC[C@H]3O)nn2)cc1 -3.19%
CC(O)c1cccc(NC(=O)Cc2cccc3ccccc23)c1 (stereo not given) -2.39%
CC(C)C(C)(C#N)NC(=O)CSc1nncn1-c1ccccc1 (stereo not given) 2.04%
CC(Sc1nc2c([nH]c3ccccc32)c(=O)n1C)c1ccccc1 (stereo not given) -5.21%
COc1ccc(CNC(=O)CCn2cccc2)cc1 -2.66%
O=[N+]([O-])c1ccccc1Nc1ccc(O)cc1 -3.44%
CC(C)N(C)C(=O)CCc1nnc(CCc2c[nH]c3ccccc23)o1 4.17%
CC1CC(C)CN(S(=O)(=O)c2ccc(C(=O)NN3CCOCC3)cc2)C1 (stereo not given) -5.98%
COc1ccccc1NC(=O)C1=C(C)Nc2nnnn2C1c1cccc(Br)c1 (stereo not given) -5.9%
COc1ccccc1NC(=O)COC(=O)Cc1ccc(S(=O)(=O)N2CCCCC2)s1 -5.93%
COC(=O)c1sccc1NN1C(=O)c2ccccc2C1=O 4.1%
Cc1ccc(C)c(Cn2cnc3c(oc4ccccc43)c2=O)c1 2.37%
Cc1cccc(C)c1NC(=O)c1ccc(CN2CCc3ccccc3C2)cc1 4.47%
CSc1ccc(CNCCN2CCOCC2)cc1 -2.14%
CCOC(=O)Cc1csc(NC(=O)CSc2nnc(-c3cccnc3)n2Cc2ccco2)n1 -6.11%
COC(=O)c1ccc(NC(=O)Nc2ccc(C)cc2)cc1 18.1%
Nc1nonc1C(=O)NCCc1ccccc1 0.527%
Cc1ccc(N(C(=O)Cc2cccs2)C2C=CS(=O)(=O)C2)cc1Cl (stereo not given) -10.7%
O=C(NCc1cccnc1)c1cccc(-c2cc3ccccc3oc2=O)c1 -7.95%
COc1ccc(-n2c(C)nn(CC3CC3)c2=O)cc1 -1.71%
O=C(Nc1ccc2c(c1)OCO2)c1ccc(N2C(=O)c3ccccc3C2=O)cc1 -14.5%
CN(C)c1ccc(/C=C/C(=O)c2ccc(C(C)(C)C)cc2)cc1[N+](=O)[O-] -0.256%
CCOc1ccc(C(CC(=O)O)NC(=O)C23CC4CC(CC(C4)C2)C3)cc1OC (stereo not given) 3.06%
S=C(Nc1ccc2c(c1)OCO2)N1CCCC1 -14.8%
CCc1c(C)sc(NC(=O)OC)c1C(=O)N1CCOCC1 0.994%
O=S(=O)(NCCNS(=O)(=O)c1ccccc1)c1ccccc1 -5.94%
N#Cc1c(C(F)(F)F)cc(-c2ccc(Cl)cc2)nc1SCC(=O)O 16%

Potency, active:
COc1cc(SC)ccc1C(=O)Nc1cc(C)ccn1 22.4 µM
CCc1nnc(NC(=O)CSc2nc3c(c(=O)n2-c2ccccc2OC)SCC3)s1 22.4 µM
Clc1ccccc1CSc1nnc(-c2ccco2)c(-c2ccco2)n1 10 µM
O=C(CNS(=O)(=O)c1cccc(C(F)(F)F)c1)Nc1ccccc1F 31.6 µM
CCOC(=O)c1ccc(N2C(=O)CC(Sc3nc(O)c(CC)c(=O)[nH]3)C2=O)cc1 (stereo not given) 10 µM
CSCCC(NS(=O)(=O)/C=C/c1ccccc1)C(=O)N1CCC(C)CC1 (stereo not given) 14.1 µM
O=C1[C@@H]2C(c3cccnc3)=NO[C@@H]2C(=O)N1c1ccc(Cl)cc1Cl 3.55 µM
O=C(CCl)NNc1cccc(Cl)n1 10 µM
COc1ccc(/C=C(\C#N)C(=O)ONC2=NCCCCC2)cc1 35.5 µM
COc1ccc(S(=O)(=O)NCC2CCCN(C(=O)c3occc3C)C2)cc1 (stereo not given) 4.47 µM
CCCc1nc2c([nH]1)C(c1cccnc1)C(C#N)=C(N)O2 (stereo not given) 7.94 µM
CCOC(=O)c1sc(/N=C/C2=C(O)CC(C)(C)CC2=O)c(C(=O)OCC)c1C 11.2 µM
Cc1ccc(S(=O)(=O)N(C)C)cc1NC(=O)/C=C/c1cccs1 0.447 µM
Cc1ccc(-n2c(C)cc(/C=N/Nc3ccc([N+](=O)[O-])cn3)c2C)c(C)c1 3.55 µM
Cc1ccnc(-n2sc3ccccc3c2=O)n1 1.26 µM
O=C1N(Cc2ccc3c(c2)OCO3)c2ccccc2C1(O)c1c[nH]c2ccccc12 (stereo not given) 3.16 µM
CCOC(=O)c1c(/N=C/C2C(=O)CC(C)(C)CC2=O)sc(C)c1C 2.24 µM
CN(C)c1ccc(C=NCCc2ccc(S(N)(=O)=O)cc2)cc1 0.708 µM
CCCCNC(=O)c1ccccc1NC(=O)c1ccccc1N(C)S(C)(=O)=O 22.4 µM
C=CCN1C(=O)C(O)(CC(=O)c2ccccn2)c2ccccc21 (stereo not given) 0.355 µM
COCCCNCC(=O)Nc1sc(C)c(C)c1C(=O)OC 11.2 µM

Potency, inactive:
CC(CNc1ccc([N+](=O)[O-])c2cccnc12)Nc1c([N+](=O)[O-])cc(C(F)(F)F)cc1[N+](=O)[O-] (stereo not given)
